Most compounds without a hit are left out; they make up all but 3.2% or so of the library.
NTR1 agonist = NTR1 (human) agonism; P30989; activation, % at 20 µM; AID 493036; NTR1-U2OS beta-arrestin-GFP spot imaging, agonist mode; 330,000 tested, 0.17% active;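 active = activation at or above 40% of the spot to cytoplasm intensity ratio, with at least 20 cells analyzed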;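 also: 0% = DMSO without peptide and 100% = 100 nM NTR1 peptide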
AHR act = activators of human aryl hydrocarbon receptor; P35869; AHR-responsive luciferase reporter cells, luminescence; activation, % at 5 µM; 320,000 tested, 2.5% active; AID 2796; in the data active = activation above about 47%;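 also: 0% = vehicle wells and 100% = reference agonist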
A3G deaminase = inhibitors of human APOBEC3G DNA deaminase; 330,000 tested, 0.28% active; recombinant A3G, ssDNA deamination FAM/TAMRA fluorescence; AID 493012; Q9HC16; inhibition, % at 20 µM;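 active = inhibition of at least 40% at 20 µM, with no more than 30% in the related APOBEC3A deaminase screen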;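 also: plate controls were DMSO wells with A3G for no effect and wells lacking A3G enzyme for full effect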
APOBEC3A inh = human APOBEC3A DNA deaminase inhibition; inhibition, % at 20 µM; P31941; 330,000 tested, 0.41% active; recombinant A3A, FAM/TAMRA ssDNA deamination fluorescence;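 active = at least 40% inhibition at 20 µM here, with at most 30% in a related deaminase screen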;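 also: plate controls were A3A with DMSO for no effect and wells lacking A3A enzyme for full effect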
Target sequence (P31941 whole entry, looked up): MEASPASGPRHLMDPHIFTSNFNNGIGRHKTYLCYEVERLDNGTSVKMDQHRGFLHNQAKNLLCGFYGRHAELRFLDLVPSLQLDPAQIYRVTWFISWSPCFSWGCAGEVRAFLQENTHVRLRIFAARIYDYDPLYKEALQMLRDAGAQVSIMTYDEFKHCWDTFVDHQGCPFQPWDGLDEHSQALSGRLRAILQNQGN
APOBEC3G confirm = confirmation of human APOBEC3G DNA deaminase inhibitors; shares compounds with A3G deaminase; recombinant A3G ssDNA deaminase, UDG/FAM-TAMRA fluorescence; inhibition, % at 20 µM; 890 tested, 72% active;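 active = inhibition reaching a set limit in any replicate at 20 µM, the limit being 80% of the first screen's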
UDG A3G counter = counter-screen for APOBEC3G inhibitors: E. coli UDG; shares compounds with A3G deaminase; UDG counterscreen, FAM/TAMRA oligo fluorescence; inhibition, % at 20 µM; 710 tested, under 10 active; AID 504715;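 active = compounds giving 40% or more inhibition at 20 µM in any one of the three replicates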;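 also: plate controls were DMSO wells with UDG and oligo for no effect and DMSO wells lacking both for full effect; inhibitors lower the FAM signal released by uracil excision and alkaline cleavage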
Target sequence (P12295 whole entry, looked up): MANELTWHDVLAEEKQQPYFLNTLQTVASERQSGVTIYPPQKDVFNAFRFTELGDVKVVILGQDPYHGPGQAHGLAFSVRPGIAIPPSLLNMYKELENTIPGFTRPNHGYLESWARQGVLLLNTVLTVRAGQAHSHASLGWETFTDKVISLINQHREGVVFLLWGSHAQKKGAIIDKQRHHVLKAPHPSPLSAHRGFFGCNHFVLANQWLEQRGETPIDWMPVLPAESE
* marks the source's active call; other numbers are inactive results; . = no result given; + = active, no number.

SMILES	NTR1 agonist	AHR act	A3G deaminase	APOBEC3A inh	APOBEC3G confirm	UDG A3G counter
CN(C)Cc1cnc2ccc(Cl)cn12	3	0	-8	-3	.	.
CCOC(=O)C1=C(C)N(c2ccc(OC)cc2)C(=O)/C1=C\c1ccc(O)c(OCC)c1	8	6	67*	0	3	.
Cc1ccc(N=C2NC(=O)CS2)cc1C	-1	17	-4	-2	.	.
OC1(CNCc2cn[nH]c2-c2cc3ccccc3o2)CCCCC1	0	3	1	0	.	.
COc1cc(N2C(=O)C=CC2=O)c(OC)cc1Cl	2	1	43*	-2	54*	-1
O=C(CC1CCCC1)Nc1cc(S(=O)(=O)N2CCOCC2)ccc1O	4	1	57*	4	33*	-2
Cc1ccc(-n2c(N)c(C(=O)N3CCN(C)CC3)sc2=S)cc1	3	-2	46*	-1	74*	-3
CCOP1(=O)OCC2OC(n3cnc4c(N)ncnc43)C(O)C2O1 (configuration not stated)	1	-5	-6	-1	.	.
Cc1ccc(CN(Cc2ccccc2)C(=S)NCC(=O)NCc2cccnc2)o1	2	1	45*	-4	7	3
Cc1csc(NC(=O)CN(C)S(=O)(=O)c2cccc3cccnc23)n1	-2	5	-6	0	.	.
Nc1nc(N2CCN(c3ccccn3)CC2)nc2ccccc12	0	21	-6	-1	.	.
N#Cc1ccc(NC(=O)Cn2c3[n+](c4ccc(C(F)(F)F)cc42)CCCCC3)cc1	0	1	49	53	.	.
Cn1c(C(=O)N2CCC(C(=O)NCc3ccccc3)CC2)cc2sccc21	1	0	-4	-3	.	.
Cc1cc(F)ccc1S(=O)(=O)Nc1ncnc2sc3c(c12)CCC3	4	28	51*	-1	-4	2
O=C(COC(=O)Cc1n[nH]c(=O)c2ccccc12)Nc1ccc(Cl)cn1	2	17	-2	3	.	.
CCc1cc2cc(C)cc(C)c2[nH]c1=S	0	5	49*	2	+	-3
CCN(CC(=O)NCc1cccs1)C(=O)CCC(=O)c1ccc(C)cc1	1	2	-7	-3	.	.
O=C(O)c1ncc(Cl)c(Cl)c1Cl	-1	8	-4	-4	.	.
Nc1c(C(=O)N2CCCCC2)sc(=S)n1-c1ccccc1	1	-1	56*	1	27	.
COc1cc(OC)cc(-c2cc3cc(F)ccc3cn2)c1	0	17	-4	1	.	.
Cc1cccn2c(=O)c3cc(C(=O)NCc4ccco4)c(=N)n(CCOCCO)c3nc12	0	16	58*	27	29	.
Cc1c(O)ccc(NS(=O)(=O)c2ccccc2)c1C	0	1	6	2	.	.
O=C(Oc1ccc(Cl)c(Cl)c1)C1=CC=CN2CCS(=O)(=O)N=C12	-1	1	-5	-4	.	.
O=C1NC(=O)/C(=C/c2ccccc2Cl)N1	0	1	-3	0	.	.
O=C(c1ccco1)N1CCN(Cc2cccc([N+](=O)[O-])c2)CC1	-1	0	-10	-4	.	.
SMILES	NTR1 agonist	AHR act	A3G deaminase	APOBEC3A inh	APOBEC3G confirm	UDG A3G counter
COc1cc2cc3c(N)c(C(=O)Nc4sc(C)c(C)c4C#N)sc3nc2cc1OC	-1	4	48*	19	27*	4
Cc1ccc(-c2nnc(-c3cccc(Br)c3)o2)cc1	6	23	-1	-1	.	.
CN(C)S(=O)(=O)c1cccc(NC(=O)c2cc(=O)[nH]c3ccccc23)c1	0	2	-4	3	.	.
O=C(CC(c1ccc(F)cc1)c1ccco1)Nc1nccs1 (configuration not stated)	1	0	53*	2	0	.
COc1ccc(OC)c2c1C(=O)c1ccccc1C2=O	-2	22	56*	-4	-11	-2
CCOc1cc(/C=C(/C#N)c2nc3ccccc3[nH]2)ccc1OCc1ccc(C(=O)O)o1	0	16	-4	0	.	.
COC(=O)N1CCc2c(sc(NC(=O)C3COc4ccccc4O3)c2C(N)=O)C1 (configuration not stated)	3	13	50*	2	21*	-4
CCCc1ccc(C2=Nn3c(nnc3C(C)C)SC2)cc1	5	3	50*	-1	23	7

High-throughput results: PubChem, several laboratories
